Source: PubChem
A selection: hits, their analogues and other compounds. The true share with any hit is near 3.8%.
ATXN2 expr inh: reduces ATXN2 reporter expression in HEK-293 cells. HEK-293 ATXN2-luciferase reporter, luminescence, 24 h. Potency, µM (highest dose often 57 µM), for the others: top-dose activity change, negative = inhibition, most hits filed as inhibitors. actives 0.72% (n = 360,000); further: on the % scale 0 is the no-effect control and ±100 the full control effect; nearly all actives have a fitted effect of over 55% in size
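qHTS (up to 57 uM final) was run with 24 h compound exposure of reporter cells at 37 °C. Each well was multiplexed: SteadyGlo luminescence measured ATXN2-luciferase expression after a fluorogenic Gly-Phe-AFC viability readout (25 uM final).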
HT1080 IDH1KD tx: kills HT-1080 cells with IDH1 knockdown; AID 686971; HT-1080 IDH1 knockdown viability, ATP luminescence, 48 h; Potency, µM (doses to about 46.1 µM), for the others: at the highest dose activity, negative = toxicity, most hits filed as cytotoxic; actives 2% (n = 360,000);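 further: 0% = DMSO wells and -100% = cell-free medium wells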
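After a 2 h attachment period, IDH1KD HT-1080 cells took pin-transferred compound for 48 h at 37 °C; ATP-based luminescence after 10 min room-temperature reagent incubation reported viability.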
HepG2 viability: HepG2 cytotoxicity, counter-screen for TGF-b inhibitors. HepG2 CAGA-GFP viability, ATP luminescence, 18 h. Potency, µM (top dose mostly 46.1 µM), for the others: at the highest dose activity change, negative = cytotoxicity, most hits filed as cytotoxic. actives 0.76% (n = 410,000)
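HepG2 CAGA-GFP cells (1000/well, DMEM with 1% FBS) received compound, then TGF-beta at 500 pg/mL final, and were incubated 18 hours at 37 degrees C. Viability was read by CellTiter-Glo luminescence. Media-only wells were set as complete cell-killing and DMSO as no toxicity.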
ATXN viability: reduces viability in counter-screen for ATXN expression inhibitors | S2 cells (HEK-293 line with an ATXN2-luciferase reporter) viability, CellTiter-Fluor protease fluorescence, 24 h | Potency, µM (titrated, usually from 56.7 µM), most hits filed as cytotoxic | actives 0.49% (n = 400,000); further: nearly all actives have a fitted effect of over 40% in size
HT1080NT lethal: kills 2HG-producing HT-1080-NT fibrosarcoma cells; HT-1080-NT fibrosarcoma viability, CellTiter-Glo ATP luminescence, 48 h; Potency, µM (doses to about 46.1 µM), for the others: top-dose activity, negative = less viability, actives largely listed as cytotoxic; actives 1.6% (n = 360,000); AID 686970;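 further: NT is the 2HG producing partner of a matched IDH1 knockdown line; 0% = DMSO-treated cells and -100% = media-only wells without cells; nearly all actives have a fitted effect of over 55% in size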
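A 48-hour cytotoxicity screen used HT-1080-NT cells plated 2 hours before compound delivery. ATP-based CellTiter-Glo luminescence measured viability, normalized to DMSO and no-cell controls.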
TGFb inhibitor: inhibitors of TGF-b signaling; HepG2 CAGA-GFP TGF-b/SMAD3 reporter, GFP fluorescence, 18 h; TGF-beta stimulated, 500 pg/mL final; Potency, µM (top dose mostly 46.1 µM), inactives show at the top dose activity, negative = inhibition, usual class: inhibitors; actives 1.2% (n = 410,000); AID 588855; further: on the % scale 0 is the no-effect control and ±100 the full control effect; nearly all actives have a fitted effect of over 65% in size
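HEPG2 CAGA-GFP reporter cells (1000/well, DMEM with 1% FBS) received compounds, then recombinant TGF-beta at 500 pg/mL final for 18 hours at 37 degrees C. Per-cell GFP summed per well was normalised to unstimulated and stimulated DMSO controls before curve fitting.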
Active calls of the source: *; i = inactive; u = inconclusive; x = not tested or not shown. The call rests on the fitted dose curve; in most records, active means well fitted curve in the direction sought with a large enough effect; inconclusive means small, poorly fitted or top-dose-only effect, or another doubt; inactive means no such curve, though single readings can be large; an effect the other way counts as inactive or inconclusive. Potency means the concentration at half of the fitted maximal effect.

SMILES	ATXN2 expr inh	HT1080 IDH1KD tx	HepG2 viability	ATXN viability	HT1080NT lethal	TGFb inhibitor
COC(=O)c1cccc(NC(=S)NCCC2=CCCCC2)c1	-16.4%	20.6µM*	-22.6%	i	-23.9%	0.0%
NNC(=O)c1cccc(S(=O)(=O)Nc2cccc(C(F)(F)F)c2)c1	x	-2.5%	21.5%	i	-15.7%	-8.3%
O=C(c1ccc2c(c1)N(Cc1ccc(Cl)cc1)C(=O)c1ccccc1S2(=O)=O)N1CCc2ccccc21	-3.7%	x	-20.4%	i	x	-3.2%
C/C(=N\NC(=O)C(C)n1nc(C)c([N+](=O)[O-])c1C)c1ccccc1O (stereo not drawn)	15.8µM*	9.2µM*	-19.8%	i	u	u
Cc1ccc(OCCCCCCN2CCNCC2)c(Br)c1	10.8%	14.6µM*	-20.8%	u	u	u
COc1ccc(NC(=O)CC2C(=O)N(c3ccc(F)cc3)C(=O)N2Cc2cccnc2)cc1 (stereo not drawn)	x	x	-4.1%	x	x	2.7%
O=C1C(=C(I)I)c2ccccc2-c2ccccc21	u	5.17µM*	11.2µM*	x	u	6.31µM*
CCOC(=O)C1=C(N)Oc2ccc3ccccc3c2C1c1cccc(O)c1 (stereo not drawn)	u	-16.5%	-92.7%	u	-4.0%	11.2µM*
COCCCNCCOc1ccc(C(C)(C)c2ccccc2)cc1	-28.1%	u	-40.1%	i	u	u
CCCn1c(SCC(=O)Nc2ccccc2C(=O)OC)nc2c1c(=O)n(C)c(=O)n2C	x	2.3%	3.2%	x	9.4%	0.0%
COc1ccc(Nc2cc(C(=O)NCCCN(C)Cc3ccccc3)c3ccccc3n2)cc1	x	x	-49.1%	x	x	u
CCOCCCNC(=O)c1ccc(Cn2c(=S)[nH]c3c([nH]c4ccc(OC)cc43)c2=O)cc1	x	-5.5%	24.3%	i	-0.8%	19.9%
N/C(=N\OC(=O)Nc1ccccc1)c1ncc([N+](=O)[O-])s1	u	20.6µM*	8.91µM*	u	u	11.2µM*
OC(C1=C/C(=C\c2ccncc2)c2ccccc21)c1ccncc1 (stereo not drawn)	x	x	-37.2%	x	x	u
c1cn2c(NC3CCCC3)c(-c3ccc(N4CCOCC4)cc3)nc2cn1	49.9%	9.2%	-41.9%	x	6.2%	-24.8%
COc1ccc(OCC(O)Cn2c(=N)n(Cc3ccccc3)c3ccccc32)cc1 (stereo not drawn)	u	11.2µM*	-97.3%	x	u	u
CCCc1ccc(-c2cc(C(=O)NN3CCOCC3)c3ccccc3n2)cc1	19.9%	u	-1.9%	i	-7.6%	0.1%
Cc1ccccc1-c1cc2c(c(OC3CCOC3)c1)OCCN(C(=O)Cn1cccn1)C2 (stereo not drawn)	x	x	x	i	x	x
CCCCOc1ccccc1C1CC(=O)Nc2ccc3ccccc3c21 (stereo not drawn)	x	x	11.2µM*	x	x	u
COc1ccc(N2CC(C(=O)Nc3cc(C(F)(F)F)ccc3N3CCCC3)CC2=O)c(OC)c1 (stereo not drawn)	-6.1%	20.6µM*	6.7%	u	20.6µM*	16.0%
Cc1nc(NCc2cnn(C)c2)sc1-c1ccn(-c2cccc(F)c2)n1	x	x	x	i	x	x
CCOC(=O)/C=C(\C)Sc1cc(=O)oc2ccccc12	3.0%	16.4µM*	-31.5%	i	14.6µM*	-5.0%
CN1C(=O)/C(=N\OC(=O)c2cccc3ccccc23)c2ccccc21	5.1%	u	-43.5%	i	12.6µM*	u
NC(=O)N/N=C/c1cn(-c2ccccc2)nc1-c1cccs1	36.9%	10.3µM*	-25.3%	i	23.1µM*	-0.5%
O=C(N/N=C/c1ccccc1Cl)c1ccncc1	x	-4.6%	7.0%	i	-3.7%	9.6%
SMILES	ATXN2 expr inh	HT1080 IDH1KD tx	HepG2 viability	ATXN viability	HT1080NT lethal	TGFb inhibitor
CC(C=CC(=O)NO)=C[C@@H](C)C(=O)c1ccc(N(C)C)cc1	167.1%	x	x	x	x	x
CCOc1ccc(Cl)cc1-c1cc(C(=O)Nc2ccc(F)cc2)[nH]n1	u	u	-22.9%	u	u	u
CC(=O)c1ccc(NC(=O)c2ccc(-c3nc(COc4ccc(C)cc4)c(C)o3)cc2)cc1	2.4%	x	-12.7%	i	x	3.1%
COc1ccc(OC)c(Nc2ncnc3c2cnn3-c2cccc(C)c2)c1	4.3%	7.08µM*	-29.9%	i	7.08µM*	4.7%
O=C(c1ccc(S(=O)(=O)N2CCCCCC2)cc1)N1CCN(Cc2ccccc2)CC1	-13.4%	6.7%	-23.7%	i	-0.6%	-14.1%
CC1CCN(Cc2c(C(=O)N/N=C/c3cc(Cl)ccc3O)nnn2-c2nonc2N)CC1	2.24µM*	4.11µM*	-9.2%	i	u	u
COc1ccc(-c2csc(NC(=S)NC(=O)/C=C/c3ccc(C(C)C)cc3)n2)cc1OC	6.9%	0.3%	0.8%	i	9.7%	-5.9%
CCN(CC)S(=O)(=O)c1cccc(C(=O)N[C@H](C(=O)Nc2nc3ccccc3s2)C(C)C)c1	9.8%	-23.8%	-27.7%	i	-25.9%	u
CCN1c2ccccc2-n2cccc2C12CCN(C(=O)Nc1ccccc1Br)CC2	x	x	-34.3%	x	x	-18.0%
C=C1C=C(C(F)(F)F)n2ncc(C(=O)NCc3ccc(F)cc3)c2N1	x	x	-0.3%	x	x	0.6%
O=[N+]([O-])c1cc(-c2ccccc2)cc([N+](=O)[O-])c1O	-14.2%	u	-20.6%	i	18.4µM*	u
CC(C)c1ccc(/C=N/NC(=O)c2ccccc2Cl)cc1	-15.5%	6.51µM*	24.7%	u	7.31µM*	-13.0%
CCOC(=O)N1CCN(Cc2nc(N)nc(Nc3ccc(Oc4ccccc4)cc3)n2)CC1	-31.2%	u	-5.3%	u	16.4µM*	u
Cc1ccc(NC(=O)CCCn2c(=O)c3cccn3c3ccccc32)c(Cl)c1	x	x	-20.6%	x	x	-18.7%
Cc1cc(C)c(C#N)c(Sc2ccc(N)cc2)n1	-0.3%	1.2%	-12.8%	i	-4.2%	-1.4%
Cc1ccc(CN2CC(C(=O)Nc3ncc(C)s3)CC2=O)cc1 (stereo not drawn)	15.8µM*	-1.4%	-32.0%	i	-0.3%	u
COc1ccc(-c2cn3cc(C)ccc3n2)cc1OC	-10.9%	-8.6%	-39.9%	u	-9.3%	-18.8%
CCOC(=O)N/N=C/c1c(C)nn(-c2cccc(C(F)(F)F)c2)c1Cl	-17.9%	2.31µM*	-40.5%	i	3.26µM*	-30.9%
C[C@@H]1CN([C@@H](C)CO)C(=O)Cc2cc(NS(=O)(=O)c3ccccc3)ccc2O[C@H]1CN(C)Cc1ccncc1	5.1%	3.0%	-17.8%	i	0.9%	u
